According to ChEMBL document CHEMBL3988442, “University of Dundee, Small-Polar-MMV Screening Library” (2021):
For some assays here: Entries with a potency or affinity are not part of this list.

Experiments:
Set-up in all cases: scale not given: direction of the effect not stated beside the values
[1] = biological target: Protein translocase subunit SecA (Escherichia coli (strain K12)) (UniProt P10408); assay: Assay to Identify E. coli SecA ATPase Inhibitors; type: functional; details: 30 µM
[2] = biological target: T1, Ubiquitin-activating enzyme e1, putative (Leishmania donovani (strain BPK282A1)) (UniProt E9BSI1); assay: Leishmania donovani Ubiquitin Activating Enzyme (LdE1); type: functional; details: 30 µM
T1 sequence (whole entry): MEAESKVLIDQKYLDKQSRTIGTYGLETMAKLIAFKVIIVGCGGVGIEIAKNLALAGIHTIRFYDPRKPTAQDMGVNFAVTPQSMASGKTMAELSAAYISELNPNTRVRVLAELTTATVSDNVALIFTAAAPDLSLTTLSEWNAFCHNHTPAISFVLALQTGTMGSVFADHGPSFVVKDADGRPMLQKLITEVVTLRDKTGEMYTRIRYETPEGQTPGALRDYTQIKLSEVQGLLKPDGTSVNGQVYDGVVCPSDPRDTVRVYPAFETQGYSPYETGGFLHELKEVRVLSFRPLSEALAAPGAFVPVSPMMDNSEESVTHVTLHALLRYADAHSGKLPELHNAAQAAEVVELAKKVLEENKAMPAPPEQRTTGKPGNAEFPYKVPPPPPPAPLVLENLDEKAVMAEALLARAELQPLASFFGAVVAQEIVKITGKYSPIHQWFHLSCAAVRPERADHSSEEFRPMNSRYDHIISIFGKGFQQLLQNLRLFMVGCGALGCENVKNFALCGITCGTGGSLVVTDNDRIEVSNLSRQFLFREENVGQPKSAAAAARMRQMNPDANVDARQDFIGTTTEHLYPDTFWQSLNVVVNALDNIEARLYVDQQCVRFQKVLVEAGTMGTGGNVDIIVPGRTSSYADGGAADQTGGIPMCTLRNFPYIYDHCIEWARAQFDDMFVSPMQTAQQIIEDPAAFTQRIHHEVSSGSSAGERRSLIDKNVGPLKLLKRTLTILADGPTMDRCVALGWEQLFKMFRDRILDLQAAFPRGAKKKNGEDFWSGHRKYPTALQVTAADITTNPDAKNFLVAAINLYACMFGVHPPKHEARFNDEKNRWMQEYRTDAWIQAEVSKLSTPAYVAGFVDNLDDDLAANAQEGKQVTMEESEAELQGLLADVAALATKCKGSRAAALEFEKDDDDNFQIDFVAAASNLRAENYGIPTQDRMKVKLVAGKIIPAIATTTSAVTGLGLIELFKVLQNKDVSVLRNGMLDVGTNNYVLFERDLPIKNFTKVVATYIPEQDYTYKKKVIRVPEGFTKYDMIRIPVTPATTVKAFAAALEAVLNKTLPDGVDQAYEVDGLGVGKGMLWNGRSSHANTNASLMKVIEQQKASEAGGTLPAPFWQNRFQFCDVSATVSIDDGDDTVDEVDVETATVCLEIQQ

[3] = biological target: Sialic acid-binding Ig-like lectin 9 (Homo sapiens) (UniProt Q9Y336); assay: Hs-Siglec9 ALPHAscreen SOP 20170721; details: 10 µM
[4] = system: Trypanosoma cruzi; assay: Trypanosoma cruzi phosphomannomutase and mannose-1-phosphate guanylyltransferase assay; type: functional; details: 10 µM
[5] = biological target: T2, Arginase-2, mitochondrial (Homo sapiens) (UniProt P78540); assay: in vitro enzyme assay to detect the production of urea directly proportional to the activity of Arginase II; type: functional; details: 33.3 µM; also: in the data most compounds retested in dose-response had high values
T2 sequence (whole entry): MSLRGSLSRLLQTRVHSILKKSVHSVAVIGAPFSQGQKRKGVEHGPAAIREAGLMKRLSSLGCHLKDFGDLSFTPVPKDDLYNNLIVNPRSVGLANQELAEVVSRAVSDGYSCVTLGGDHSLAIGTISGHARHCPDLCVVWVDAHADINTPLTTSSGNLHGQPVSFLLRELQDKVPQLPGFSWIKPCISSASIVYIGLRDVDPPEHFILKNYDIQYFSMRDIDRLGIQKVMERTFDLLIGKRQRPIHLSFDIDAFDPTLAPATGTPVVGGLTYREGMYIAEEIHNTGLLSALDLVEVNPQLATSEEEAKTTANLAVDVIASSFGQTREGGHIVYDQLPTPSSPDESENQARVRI

[6] = biological target: T3, Proteasome subunit beta (Trypanosoma cruzi) (UniProt O96673); assay: Trypanosoma cruzi proteasome chymotrypsin-like activity (TcProtChymo) assay.; also: in the data most compounds retested in dose-response had high values; type: functional; details: 9.37 µM
T3 sequence (whole entry): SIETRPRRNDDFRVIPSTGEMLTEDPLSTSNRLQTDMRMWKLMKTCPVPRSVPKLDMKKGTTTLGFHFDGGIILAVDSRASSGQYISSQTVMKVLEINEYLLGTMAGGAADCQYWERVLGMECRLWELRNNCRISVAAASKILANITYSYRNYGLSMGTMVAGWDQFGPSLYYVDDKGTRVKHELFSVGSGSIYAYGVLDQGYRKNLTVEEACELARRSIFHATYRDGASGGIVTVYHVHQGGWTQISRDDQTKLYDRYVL

[7] = species: Homo sapiens; assay: To identify inhibition of the IFN signalling (Jak-Stat) pathway via expression of an eGFP reporter gene under the control of an IFN-stimulated response element (ISRE) containing MxA promoter.; type: functional; details: 30 µM
[8] = biological target: T4, Tyrosyl-tRNA synthetase, putative (Trypanosoma cruzi (strain CL Brener)) (UniProt Q4DSP6); assay: Trypanosoma cruzi tyrosyl tRNA synthetase (TcYRS) _High Tyrosine SOP; type: functional; details: 30 µM; also: in the data most compounds retested in dose-response had high values
T4 sequence (whole entry): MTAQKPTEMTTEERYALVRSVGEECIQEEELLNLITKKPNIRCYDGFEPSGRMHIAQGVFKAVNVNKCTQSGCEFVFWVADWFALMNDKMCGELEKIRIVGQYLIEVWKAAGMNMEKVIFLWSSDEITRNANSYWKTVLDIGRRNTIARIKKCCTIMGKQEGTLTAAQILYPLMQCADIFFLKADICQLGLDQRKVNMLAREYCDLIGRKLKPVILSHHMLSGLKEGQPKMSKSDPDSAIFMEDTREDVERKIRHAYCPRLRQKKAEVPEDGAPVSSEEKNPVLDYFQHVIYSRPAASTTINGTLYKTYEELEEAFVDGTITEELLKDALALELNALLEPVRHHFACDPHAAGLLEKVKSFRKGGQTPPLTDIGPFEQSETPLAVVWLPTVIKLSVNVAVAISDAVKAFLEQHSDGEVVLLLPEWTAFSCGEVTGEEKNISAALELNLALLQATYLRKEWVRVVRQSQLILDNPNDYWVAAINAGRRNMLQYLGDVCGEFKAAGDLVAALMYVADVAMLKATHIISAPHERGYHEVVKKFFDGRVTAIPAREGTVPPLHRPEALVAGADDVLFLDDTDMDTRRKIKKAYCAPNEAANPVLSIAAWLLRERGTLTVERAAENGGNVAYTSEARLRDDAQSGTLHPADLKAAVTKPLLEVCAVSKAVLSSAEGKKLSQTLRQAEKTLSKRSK

[9] = biological target: T4, Tyrosyl-tRNA synthetase, putative (Trypanosoma cruzi (strain CL Brener)); assay: Trypanosoma cruzi tyrosyl tRNA synthetase (TcYRS) SOP; type: functional; details: 30 µM
[10] = biological target: Chromo domain-containing protein 1 (Saccharomyces cerevisiae (strain ATCC 204508 / S288c) (Baker's yeast)) (UniProt P32657); assay: ScCHD-1 Enzyme Inhibition Assay; type: functional; details: 30 µM; also: in the data most compounds retested in dose-response had high values
Sequence of Chromo domain-containing protein 1 (Saccharomyces cerevisiae (strain ATCC 204508 / S288c) (Baker's yeast)) (P32657 whole entry, the tested form may be a part): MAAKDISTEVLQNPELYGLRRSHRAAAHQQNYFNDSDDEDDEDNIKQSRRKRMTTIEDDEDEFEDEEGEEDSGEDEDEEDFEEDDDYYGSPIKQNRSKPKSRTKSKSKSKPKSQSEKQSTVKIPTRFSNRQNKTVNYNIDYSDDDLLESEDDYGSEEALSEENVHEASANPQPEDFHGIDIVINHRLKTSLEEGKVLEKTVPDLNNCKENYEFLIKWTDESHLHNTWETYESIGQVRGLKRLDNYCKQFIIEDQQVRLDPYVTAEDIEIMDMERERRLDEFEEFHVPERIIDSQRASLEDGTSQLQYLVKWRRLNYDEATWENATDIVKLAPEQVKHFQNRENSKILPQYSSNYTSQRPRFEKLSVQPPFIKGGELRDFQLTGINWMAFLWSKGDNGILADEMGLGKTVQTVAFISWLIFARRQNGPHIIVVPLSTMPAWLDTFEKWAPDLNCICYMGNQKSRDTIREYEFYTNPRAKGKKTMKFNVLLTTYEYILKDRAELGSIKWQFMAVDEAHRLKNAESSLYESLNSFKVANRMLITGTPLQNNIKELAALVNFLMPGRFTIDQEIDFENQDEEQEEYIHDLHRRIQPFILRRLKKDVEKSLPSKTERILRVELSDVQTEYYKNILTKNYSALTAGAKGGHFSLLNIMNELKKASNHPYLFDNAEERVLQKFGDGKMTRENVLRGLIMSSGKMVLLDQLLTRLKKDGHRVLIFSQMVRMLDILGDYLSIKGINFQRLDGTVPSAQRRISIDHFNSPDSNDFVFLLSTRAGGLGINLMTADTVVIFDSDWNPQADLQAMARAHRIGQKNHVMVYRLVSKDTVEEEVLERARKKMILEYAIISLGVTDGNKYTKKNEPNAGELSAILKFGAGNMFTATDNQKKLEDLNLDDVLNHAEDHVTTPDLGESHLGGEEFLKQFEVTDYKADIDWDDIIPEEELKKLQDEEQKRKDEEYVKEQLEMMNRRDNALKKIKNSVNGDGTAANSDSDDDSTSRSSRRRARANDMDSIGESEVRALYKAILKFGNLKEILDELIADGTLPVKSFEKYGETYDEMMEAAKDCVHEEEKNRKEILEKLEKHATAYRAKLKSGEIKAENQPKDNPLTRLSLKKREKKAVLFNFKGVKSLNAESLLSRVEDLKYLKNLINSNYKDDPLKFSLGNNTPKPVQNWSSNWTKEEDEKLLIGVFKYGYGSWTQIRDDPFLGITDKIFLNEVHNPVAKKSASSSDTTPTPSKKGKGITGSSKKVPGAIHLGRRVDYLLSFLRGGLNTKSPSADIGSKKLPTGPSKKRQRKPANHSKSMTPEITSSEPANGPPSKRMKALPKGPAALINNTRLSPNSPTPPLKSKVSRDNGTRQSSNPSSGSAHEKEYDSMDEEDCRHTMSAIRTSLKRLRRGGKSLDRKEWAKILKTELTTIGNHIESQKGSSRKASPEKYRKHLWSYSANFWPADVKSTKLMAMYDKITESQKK

Sequence of Sialic acid-binding Ig-like lectin 9 (Homo sapiens) (Q9Y336 whole entry): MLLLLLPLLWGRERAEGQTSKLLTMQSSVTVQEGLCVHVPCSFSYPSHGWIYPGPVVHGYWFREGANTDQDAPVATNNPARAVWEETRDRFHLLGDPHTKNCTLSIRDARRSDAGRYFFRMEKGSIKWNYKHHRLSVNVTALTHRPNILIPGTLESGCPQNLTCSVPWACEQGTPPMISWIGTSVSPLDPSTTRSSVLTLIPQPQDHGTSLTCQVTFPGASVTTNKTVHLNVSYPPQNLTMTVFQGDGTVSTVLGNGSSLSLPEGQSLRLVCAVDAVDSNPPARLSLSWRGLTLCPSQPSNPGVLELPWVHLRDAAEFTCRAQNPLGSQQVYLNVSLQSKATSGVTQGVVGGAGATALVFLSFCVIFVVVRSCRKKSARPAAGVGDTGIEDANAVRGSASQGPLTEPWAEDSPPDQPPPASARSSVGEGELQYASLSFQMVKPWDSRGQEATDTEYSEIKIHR
Sequence of Protein translocase subunit SecA (Escherichia coli (strain K12)) (P10408 whole entry): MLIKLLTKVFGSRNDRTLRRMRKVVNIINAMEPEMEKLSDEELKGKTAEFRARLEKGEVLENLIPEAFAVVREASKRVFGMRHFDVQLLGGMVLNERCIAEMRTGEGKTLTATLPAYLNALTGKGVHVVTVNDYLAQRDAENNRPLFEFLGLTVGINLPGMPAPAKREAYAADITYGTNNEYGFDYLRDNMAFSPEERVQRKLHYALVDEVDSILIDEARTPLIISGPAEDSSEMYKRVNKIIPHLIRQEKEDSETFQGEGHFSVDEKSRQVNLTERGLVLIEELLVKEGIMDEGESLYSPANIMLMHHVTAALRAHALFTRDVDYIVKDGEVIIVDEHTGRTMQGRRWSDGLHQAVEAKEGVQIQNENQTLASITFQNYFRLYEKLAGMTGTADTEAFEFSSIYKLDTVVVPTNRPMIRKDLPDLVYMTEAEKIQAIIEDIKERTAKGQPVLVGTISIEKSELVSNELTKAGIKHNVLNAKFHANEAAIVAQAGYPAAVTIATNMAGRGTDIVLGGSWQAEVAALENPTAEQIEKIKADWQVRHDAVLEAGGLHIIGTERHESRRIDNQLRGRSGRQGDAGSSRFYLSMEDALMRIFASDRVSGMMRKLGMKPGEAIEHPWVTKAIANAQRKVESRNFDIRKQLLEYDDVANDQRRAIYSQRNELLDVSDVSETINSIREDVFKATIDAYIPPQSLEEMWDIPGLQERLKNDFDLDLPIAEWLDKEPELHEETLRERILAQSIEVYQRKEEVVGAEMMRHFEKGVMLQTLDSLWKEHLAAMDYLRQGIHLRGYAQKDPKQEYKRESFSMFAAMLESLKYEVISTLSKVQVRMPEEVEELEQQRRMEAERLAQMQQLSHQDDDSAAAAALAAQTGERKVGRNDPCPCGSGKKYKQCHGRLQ

Structure (SMILES)	Percent Effect [1] [%]	Percent Effect [2] [%]	Percent Effect [3] [%]	Percent Effect [4] [%]	Percent Effect [5] [%]	Percent Effect [6] [%]	Percent Effect [7] [%]	Percent Effect [8] [%]	Percent Effect [9] [%]	Percent Effect [10] [%]
Cc1noc(C(C)C)c1C(=O)NCCCN1CCCC1	-2.44	26	0.986	1.12	-3.48	12.1	8.55	7.84	30.6	-13.2
COC(=O)CC(c1ccccc1)c1oc(C)cc(=O)c1O (stereo not given)	-10.4	0	4.84	-5.33	-1.75	1.71	6.47	1.6	0	-1.53
CCn1ccnc1CN1CCCN(C(=O)c2cc(Cl)c[nH]2)CC1	-1.59	12.8	9.67	7.98	8.61	1.79	10.2	3.35	22.9	-8.12
OC(COCc1ccccc1F)CN1CCc2c(ncn2C2CC2)C1 (stereo not given)	-3.46	-5.33	7.5	-4.02	2.66	8.06	10.4	2.63	0	-6.26
CN(C)S(=O)(=O)N1CC[C@]2(C[C@H](Oc3ncccc3F)CO2)C1	-1.29	1.3	10.8	0.0974	0	1.15	-1.45	4.74	5.13	14.3
N#Cc1cccc(N2CC3(CCN(C(=O)c4cccnc4)C3)CC2=O)c1 (stereo not given)	-6.73	9.09	-3.3	-4.58	-3.64	12.6	-1.73	3.68	15.4	-3.29
COCCN1C[C@H]2[C@@H](C1)N(C(=O)c1cccs1)CC[C@H]2OC	-5.76	-108	1.61	7.11	-6.07	4.5	-13.9	1.58	7.69	1.4
CN(Cc1nnc(C2CC2)o1)C1CCN(CCCc2cnn(C)c2)C1 (stereo not given)	-0.864	10.7	-3.87	-2.61	-2.22	22.1	18.5	11.1	15.4	-5.79
CC(=O)N1[C@@H](C(=O)NCC2CC2)C[C@@H]2CN(Cc3ccco3)C[C@@H]21	-0.254	22.1	-5.46	-0.938	3.2	12.1	9.99	3.87	7.5	-7.56
Cc1n[nH]c(C)c1C1COCCN1C(=O)c1ccccc1 (stereo not given)	0.213	-2.56	15	-3.47	8.61	3.67	20.7	-1.44	-1.21	-0.727
COCCN1C[C@@H]2CN(C(=O)[C@H]3CCCO3)C[C@@H]2C1=O	0.0627	16.9	-1.76	-6.38	3.65	24.5	7.75	7.73	12.5	-7.63
Fc1ccc(CN2CCC(c3n[nH]c4ncccc34)CC2)cc1F	-7.07	4	-2.28	-6.11	-0.885	3.94	16.9	-4.23	-5	-26.5
CCOC1COC2(CCN(S(=O)(=O)c3cccc(F)c3)CC2)C1 (stereo not given)	-2.48	6.49	-0.342	-7.3	6.07	19.9	-2.83	6.84	7.69	-3.54
CC(C)c1cc(N2CCC(N)CC2)n2nccc2n1	-7.82	5.41	8.57	11	-3.15	20.6	11.5	3.72	17.1	-1.59
CCc1nc(C2CCCN2C(=O)c2c[nH]c(C)n2)no1 (stereo not given)	-9.57	10.7	18.3	3.41	-2.66	12.1	-2.6	7.89	12.8	-9.37
CC(C)c1nc(C2CCCN2Cc2ccn(C)c(=O)c2)no1 (stereo not given)	-2.26	15.4	1.98	-0.845	7.79	20.1	17.1	6.22	18.1	-2.67
O=C(Nc1cccc2c1CCCC2)C1CCCN1c1nccs1 (stereo not given)	-1.27	5.13	1.32	-0.845	4.51	5.55	-6.07	8.13	20.5	13.6
Cc1ccc(NC(=O)C2CSCN2C(=O)c2cnn(C)c2)c(C)c1 (stereo not given)	-6.12	5.13	11	3.29	-0.41	-1.28	0.716	4.31	18.1	-1.32
CCc1cc(O)nc(C2CCCN2C(=O)c2cccnc2)n1 (stereo not given)	5.68	14.7	-8.39	-6.71	3.1	15.1	13	0	5	-14.4
O=C1NCCN(CC2CC2)C12CCN(Cc1ccco1)CC2	-2.83	9.09	-15.9	-9.45	2.83	18.8	10.4	2.63	-2.56	-3.23
CCn1ccnc1CN1CCN(CC(O)c2ccccc2)CC1 (stereo not given)	-1.54	2.56	2.88	-4.79	4.51	6.91	10.2	1.44	6.02	-0.452
CC(=O)NC1CCCN(C(=O)NCc2cccnc2-n2cccn2)C1 (stereo not given)	-4.23	10.7	-0.777	-6.22	6.21	11.4	14.4	5.79	7.69	-8.06
CCOC(=O)N1CCN(C(=O)c2sc(-c3ccc(F)cc3)nc2C)CC1	-7.21	5.41	8.85	-1.65	1.05	17.5	1.22	4.79	12.2	-3.55
